# NPSR antag: antagonists of human neuropeptide S receptor cAMP signaling. Q6W5P4. CHO-NPSR cells, cAMP TR-FRET, antagonist mode. Potency, µM (series often up to 38.3 µM), without a hit: top-dose activity change, negative = inhibition, most hits filed as inhibitors. 220,000 tested, 1% active. AID 1461; further: nearly all actives have a fitted effect of over 50% in size
# ALDH1A1 block: inhibitors of human aldehyde dehydrogenase 1A1; P00352; Purified ALDH1A1, NADH fluorescence, propionaldehyde substrate; Potency, µM (highest dose often 75.3 µM), for the others: at the top dose activity, negative = inhibition, actives largely listed as inhibitors; 220,000 tested, 7.3% active; AID 1030; active means well fitted inhibition curve with a large enough effect, not every such curve was filed as active; inconclusive means small, poorly fitted or top-dose-only effect, or another doubt; inactive means no such curve, though single readings can be large or run the other way;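 further: plate controls were no enzyme wells and a reference inhibitor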
# Tau fibril ThT: tau fibrillization inhibition (ThT binding) | recombinant tau K18 P301L, heparin-induced fibrillization, ThT fluorescence | P10636 | 270,000 tested, 2.1% active | Potency, µM (series often up to 57.4 µM), for the others: at the highest dose activity, negative = inhibition, actives largely listed as inhibitors | AID 1460; further: nearly all actives have a fitted effect of over 55% in size
# Target sequence (P10636 561-689 P618L limits assumed): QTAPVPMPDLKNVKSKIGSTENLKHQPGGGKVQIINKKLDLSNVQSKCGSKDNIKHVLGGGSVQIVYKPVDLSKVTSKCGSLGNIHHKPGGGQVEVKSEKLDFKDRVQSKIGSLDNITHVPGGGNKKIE
#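 Tau K18 P301L fragment (15 uM unlabeled plus 0.24 uM Alexa 594-labeled) in 100 mM sodium acetate pH 7 with compound, fibrillization induced by 20 uM heparin for 6 hr at 37 C. Thioflavin T (30 uM) added, fluorescence read after 1 hr (ex 450, em 510 nm).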
# Tau fibril FP: tau fibrillization inhibition (FP); K18 P301L tau heparin fibrillization, Alexa594 FP, 6 h; 280,000 tested, 0.39% active; Potency, µM (highest dose often 57.7 µM), inactives show at the highest dose activity, negative = inhibition, most hits filed as inhibitors; P10636; further: nearly all actives have a fitted effect of over 55% in size
#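 Human K18 P301L fragment (15 uM unlabeled plus 0.24 uM Alexa 594-labeled) in 100 mM sodium acetate pH 7 with compound, aggregation induced by 20 uM heparin for 6 hr at 37 C. ThT (30 uM) added for 1 hr, then Alexa 594 FP read.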
# Tau fluor counter: counter-screen for tau fibril formation inhibitors; Potency, µM (series often up to 57.7 µM), for inactives: at the highest dose activity change, negative = decrease; AID 1463; tau K18 P301L Alexa594 fluorescence, heparin fibrillization; 280,000 tested, 0.93% active; further: nearly all actives have a fitted effect of over 55% in size
#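 Human tau K18 P301L (15 uM unlabeled, 0.24 uM Alexa 594-labeled) in 100 mM sodium acetate pH 7 with 20 uM heparin, 6 hr at 37 C. ThT 30 uM added, 1 hr ambient; Alexa 594 FP and total fluorescence read at 555/632 nm.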
# HPGD inh: HPGD (human) dehydrogenase inhibition. Potency, µM, without a hit: at the top dose activity change, negative = inhibition, actives largely listed as inhibitors. purified HPGD, NADH fluorescence kinetic, PGE2 substrate. 150,000 tested, 4.3% active; active means well fitted inhibition curve with a large enough effect, not every such curve was filed as active; inconclusive means small, poorly fitted or top-dose-only effect, or another doubt; inactive means no such curve, though single readings can be large or run the other way
# Target sequence (P15428 whole entry, looked up): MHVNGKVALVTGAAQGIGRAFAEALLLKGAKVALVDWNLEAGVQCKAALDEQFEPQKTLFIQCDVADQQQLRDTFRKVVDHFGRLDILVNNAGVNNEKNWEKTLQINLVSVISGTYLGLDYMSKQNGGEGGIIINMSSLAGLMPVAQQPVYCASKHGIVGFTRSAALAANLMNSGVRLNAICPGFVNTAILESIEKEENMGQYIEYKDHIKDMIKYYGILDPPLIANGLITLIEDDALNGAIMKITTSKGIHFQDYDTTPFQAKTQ
#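 20 nM HPGD preincubated 15 min at room temperature with compound in 50 mM Tris-HCl pH 8, 0.01% Tween 20. Started with 1 mM NAD+ and 30 uM prostaglandin E2; NADH fluorescence (360/450 nm) read 5 times over 30-s intervals, last minus first.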
# Numbers without * were called inactive; ? = inconclusive; nt = no result shown; [ ] = another dose, or the depositor's remark. This is a sample that favours compounds with a hit; in the whole collection about 9.5% have one here. Unless noted, the call rests on the fitted dose curve; in most records, active means well fitted curve in the direction sought with a large enough effect; inconclusive means small, poorly fitted or top-dose-only effect, or another doubt; inactive means no such curve, though single readings can be large; an effect the other way counts as inactive or inconclusive. Unless noted, on the % scale 0 is the no-effect control and ±100 the full control effect; potency means the concentration at half of the fitted maximal effect.
SMILES,NPSR antag,ALDH1A1 block,Tau fibril ThT,Tau fibril FP,Tau fluor counter,HPGD inh
CCN(CCCNC(=O)Cn1ncc2c3ccccc3n(C)c2c1=O)c1cccc(C)c1,nt,nt,?,-1%,-25%,nt
CC(=O)Nc1ccc(N(C(=O)CNC(=O)c2ccco2)C(C(=O)NCC2CCCO2)c2ccccc2)cc1 (stereo unspecified),5%,-1%,2%,3%,9%,nt
O=C(O)CSc1nnnn1C1CCCCC1,-14%,-5%,-3%,1%,3%,nt
Cc1ccc2c(c1)nnn2C1CCN(C(=O)C23CC4CC(CC(C4)C2)C3)CC1,?,18µM*,-18%,-3%,-11%,5%
Cc1c(C(=O)OC(C)C)sc(N)c1C(=O)OC(C)C,-39%,?,5%,8%,1%,22µM*
O=c1c(O)c(-c2ccc(O)c(O)c2)oc2c(OC[C@@H]3O[C@@H](O)[C@@H](O)[C@H](O)[C@H]3O)c(O)cc(O)c12,nt,?,10µM*,-15%,-21%,?
COc1cc(NC(=O)c2cc(C(C)C)on2)c(OC)cc1Cl,?,7.9µM*,?,-8%,-22%,?
COCCOC(=O)C1=C(C)OC(N)=C(C#N)C1c1ccc2c(c1)OCO2 (stereo unspecified),5%[46.1 µM],13µM*,-17%,1%,-1%,32µM*
C/C=C/OC(=O)NC(c1cccc(C)c1)[C@@]1(C(=O)OCC)CCCC1=O (stereo partly specified),nt,18%[13.5 µM],-7%[11.5 µM],2%[11.6 µM],-3%[11.6 µM],nt
CCNC(=O)[C@H]1O[C@H](n2cnc3c(N)nc(NCCc4ccc(CCC(=O)O)cc4)nc32)[C@@H](O)[C@@H]1O,nt,?,-6%,7%,-7%,-12%
Cc1ccc(C2C3=C(CC(C)(C)CC3=O)NC3=C2C(=O)CC(C)(C)C3)o1,-7%[46.1 µM],?,2%,4%,5%,-10%
COCCN(C(=O)Cc1cccs1)c1nnc(-c2ccncc2)s1,-20%[46.1 µM],13µM*,-16%,-9%,-12%,-5%
COC/C=C/C1=CC2=CC(=O)C(C)(OC(=O)c3cnc4ccccc4n3)C(=O)C2=CN1c1ccc(CO)cc1 (stereo unspecified),nt,0%[13.5 µM],-15%[11.5 µM],2%[11.6 µM],-20%[11.6 µM],-14%
NCCOC[C@H](N)C(=O)O,nt,12%[13.5 µM],nt,nt,nt,1%
C/C(=N\NC(=O)c1ccc(O)cc1)c1ccc(N2CCOCC2)cc1,17%,-11%,?,-6%,-3%,nt
COc1ccc(/C=N/NC(=O)c2cccc(NC(=O)c3ccccc3Cl)c2)cc1OC,14%,4µM*,-20%,-8%,?,nt
C=CC[C@@H]1C=C[C@H](O/N=C(\C)CCN2CCCc3nc(C)c(C)cc32)[C@H](CO)O1,nt,?,3%[11.5 µM],6%[11.6 µM],3%[11.6 µM],nt
O=[N+]([O-])c1ccc(CSc2ncnc3c2ncn3C2OC(CO)C(O)C2O)cc1 (stereo unspecified),nt,-10%,-8%,4%,3%,nt
c1ccc2c(-c3nnc4n3CCCCC4)c[nH]c2c1,-9%[46.1 µM],-15%,2%,-1%,8%,25µM*
COc1cc2c(cc1OC)C(=S)NC(C)(C)C2,-2%[46.1 µM],25µM*,-12%,5%,-9%,-12%
S=C(NC1CCCCC1)c1ccc2c(c1)OCO2,-12%[46.1 µM],?,-13%,?,-10%,20µM*
CCCCC[C@H](O)/C=C/C=C\C=C\[C@@H](O)C/C=C\CCCC(=O)O,nt,-3%,-4%,1%,-1%,-16%
CCOc1cc(/C=C(\C#N)C(=O)NCC2CCCO2)ccc1O (stereo unspecified),-10%[46.1 µM],28µM*,?,-8%,-9%,?
CCOC(=O)/C(C#N)=C/C=C1/C=CC=CN1C,37%,?,?,0%,6%,nt
Cc1ccc(S(=O)(=O)c2nnn3c2nc(N2CCC(C)CC2)c2cc(Cl)ccc23)cc1C,nt,nt,?,-14%,-29%,nt
O=[N+]([O-])c1ccc2ncnc(Nc3ccc4c(c3)OCCO4)c2c1,-19%,0.35µM*,?,7%,-15%,nt
CCCNC(=O)c1nnsc1S(=O)(=O)c1ccc(Cl)cc1,?,20µM*,?,-9%,2%,nt

# Screening data as filed in PubChem.
